# Hit rate of the full screen: of about 52,000 compounds, about 4,300 (8.3%) were called active. This is one part of a sample in which actives are shown more often than they occur. A number with no mark means an inactive call. Rule as the data show it: active = survival mostly below about 52% (no sharp cut-off); inactive = mostly above about 56%.
# Tested on: DeltatarO mutant
# Assay: growth inhibition of S. aureus wild type versus tarO mutant, primary screen, teichoic acid synthesis inhibitors, RN4220, OD600 (AID 463173)
# Conditions: OD600, 18 h, active compounds read low, screened at 18.75 µg/mL (by protocol)
row,SMILES,survival
1,O=C(Cn1nc(C(F)(F)F)c2c1CCCC2)Nc1ccc(F)c(Cl)c1,62%
2,CCc1nn(CC(=O)NCCN(CC(C)C)CC(C)C)c(=O)c2cc3sc(C)cc3n12,68%
3,CC(C)Sc1ncc(Cl)c(C(=O)Nc2ccc(S(=O)(=O)N3CCCCC3)cc2)n1,57%
4,CCN(Cc1ccccc1)c1ncnc2c1cnn2-c1ccc(F)cc1,79%
5,CCSc1nc2ccc(N)cc2s1,108%
6,Cc1cccc(NC(=O)CSc2nnc(-c3cccs3)o2)c1,50%
7,COc1ccc(N2CC(NC(=O)c3cccs3)CC2=O)cc1 (stereo unspecified),89%
8,CN(C)c1ccc(C(CNC(=O)c2c(F)cccc2Cl)N2CCOCC2)cc1 (stereo unspecified),25% (active)
9,O=C(Nc1cccc2cccnc12)c1cccc2c(Br)cccc12,70%
10,CCCCNc1nc2c(c(=O)n(Cc3ccc(Cl)cc3)c(=O)n2C)n1C,56%
11,CC(C)(C)C1CCc2c(sc3nc(-c4cc5cc(Cl)ccc5oc4=O)[nH]c(=O)c23)C1 (stereo unspecified),83%
12,COC(=O)c1c(SCC(=O)Nc2ccccc2OC)[nH]c2ccccc2c1=O,55%
13,CCC(O)c1nc2ccccc2n1Cc1cccc(Cl)c1 (stereo unspecified),83%
14,COc1cc(CN(C(=O)COc2ccc(F)cc2)c2ccccn2)cc(OC)c1OC,81%
15,COc1cccc(C(=O)Nc2nnc(S(=O)(=O)N3CCCc4ccccc43)s2)c1,18% (active)
16,O=C(c1cccn1-c1nnc(N2CCCCC2)s1)N1CCN(c2ccc(Cl)cc2)CC1,69%
17,O=C(Nc1ccc(F)cc1)c1cccc(N2CCCS2(=O)=O)c1,70%
18,Cc1ccc(-c2ccc(=O)n(Cc3cc(C)ccc3C)n2)cc1,57% (active)
19,O=C(NCCCc1nc2ccccc2n1Cc1cccc(Cl)c1)c1ccco1,46% (active)
20,O=S1(=O)c2cccc3cccc(c23)N1Cc1ccccc1F,81%
21,Cc1cc2c(cc3c(SCc4cccc(F)c4)nnc(C)n32)o1,68%

row,SMILES,survival
1,Cc1ccc(-c2noc(-c3ccccc3NC(=O)c3ccccc3)n2)cc1,69%
2,COc1ccc(NC(=O)c2ccc3c(c2)nnn3C2CCCC2)cc1Cl,88%
3,COCCNC(=O)CSc1nc2cc3c(cc2c(=O)n1CCCCCC(=O)NCc1ccc(OC)cc1)OCO3,67%
4,CCC(=O)N1CCc2cc(CNS(=O)(=O)c3ccc(Br)s3)ccc21,47% (active)
5,COc1ccccc1NC(=O)C1=C(C)Nc2sc(C#N)c(N)c2C1c1ccco1 (stereo unspecified),76%
6,COc1cc(C(=O)NCC(c2cccs2)S(=O)(=O)c2ccc(F)cc2)cc(OC)c1OC (stereo unspecified),104%
7,Cc1ccc2nc(-c3cccc(NC(=O)c4cccc5c(Cl)cccc45)c3)oc2c1,110%
8,CCc1ccc(NC(=O)C(=O)NCCc2csc(-c3ccc(C(F)(F)F)cc3)n2)cc1,99%
9,O=C(CSc1c2c(nc3ccc(Cl)cc13)CCCC2)N1CCN(c2ccc(Cl)cc2)CC1,31% (active)
10,Cc1cc(S(=O)(=O)Nc2ccc(O)c(Sc3nc4ccccc4s3)c2)ccc1Cl,-1% (active)
11,COc1ccccc1NC(=O)N1CCNCC1,73%
12,CC(=O)N1CCc2cc(Br)cc(S(=O)(=O)NCCc3cccc(C)c3)c21,75%
13,Cc1ccc(Cn2ccnc2SCC(=O)Nc2ccc3c(c2)OCO3)cc1,92%
14,N#CC1=C(N)c2ccccc2CC12CCCCC2,31% (active)
15,CCCNC(=O)c1cnc2c(-c3ccc(OCC)c(OCC)c3)c(C)nn2c1-c1ccccc1,92%
16,CCOc1ccccc1NC(=O)C1CCCN1S(=O)(=O)c1ccc2nc(-c3ccccc3)[nH]c2c1 (stereo unspecified),50%
17,COc1cccc(-c2nc(S(=O)(=O)c3ccccc3)c(NCc3ccccc3)o2)c1,61%
18,Cc1ccc2oc(=O)n(CCNC(=O)Nc3ccc(C)c(F)c3)c2c1,108%
19,COc1ccccc1CNC(=O)c1ccc2c(c1)N(Cc1cccc(Cl)c1)C(=O)c1ccccc1S2(=O)=O,37% (active)
20,CCN(CC)N=Nc1ccc(S(=O)(=O)Nc2nc(C)cc(C)n2)cc1,100%
21,CC(=O)N1CCc2c(sc(NC(=O)CSc3ccc(F)cc3)c2-c2nc3ccccc3s2)C1,108%

row,SMILES,survival
1,Fc1ccc(N2CCN(c3nc4ccccc4c4nc(-c5cccnc5)nn34)CC2)cc1,93%
2,Cc1nn(CC(=O)Nc2cccc(C(F)(F)F)c2)c(=O)c2nn(-c3ccccc3)c(C)c12,75%
3,CCN(c1ccc(C)cc1)S(=O)(=O)c1nnc(NC(=O)c2cccs2)s1,14% (active)
4,COc1cc2ccccc2cc1C(=O)Nc1cccc(-c2nc3cc(C)c(C)cc3o2)c1C,45% (active)
5,COc1cccc(CSc2nc3cc(OC)c(OC)cc3c3nc(CCn4nc(C)cc4C)nn23)c1,60% (active)
6,CN1C(=O)c2ccccc2Sc2ccc(NC(=O)N3CCN(c4cccc(Cl)c4)CC3)cc21,87%
7,O=C(NCC(c1cccnc1)N1CCc2ccccc21)c1ccc(F)cc1 (stereo unspecified),100%
8,O=C(CSC1=NCCN1)C1COc2ccccc2O1 (stereo unspecified),88%
9,Oc1ccc(CNc2ccccc2Cl)c2cccnc12,115%
10,CCOc1ccc(CNC(=O)c2cc3oc4ccccc4c3n2C)cc1,95%
11,CCc1ccccc1NC(=O)Cn1nc2c3cc(F)ccc3n(Cc3cccc(C)c3)cc-2c1=O,84%
12,CC(C)C(=O)Nc1c(C(=O)N2CCN(c3ccccc3F)CC2)oc2ccccc12,58%
13,CCOc1ccccc1CNc1nc2nc(C)cc(C)n2n1,97%
14,CCN(c1ccccc1)S(=O)(=O)c1ccc(Cl)cc1,92%
15,O=C(CCSCc1cccc(Cl)c1)NCc1ccc(F)cc1Cl,102%
16,COc1ccccc1N1CCN(C(=O)Cn2c(=O)n3nc(-c4cccc(F)c4)nc3c3ccccc32)CC1,71%
17,CC(=O)c1cccc(NC(=O)CCn2nc(C)c(S(=O)(=O)N3CCCCC3)c2C)c1,134%
18,CC(C)COC(=O)Nc1ccc2c(c1)OCO2,62%
19,O=C(NCCc1ccccc1)c1ccc2c(c1)CCN2S(=O)(=O)c1ccc(Br)cc1,67%
